In PubChem BioAssay AID720690 (Broad Institute, 2013):
Entries with a potency or affinity are not part of this list. Active and inactive are the calls of the source.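 The calls were made as follows: active = every repeat run showing a signal drop whose fitted half-maximal concentration is at most twice the top tested concentration; inconclusive = repeat runs disagree, or flat partial drop, or poor fit; inactive = the rest.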

Assay: general mammalian cell viability loss – activator set, cherry-pick, cytotoxicity control for miR-122 modulator project, dose response (AID 720690);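 also: 0% = neutral control wells and -100% = MG132 cytotoxic control wells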
Details: HEK293T viability, CellTiter-Glo luminescence, 48 h; series mostly up to 26 µM; activity change, negative = cytotoxicity: at the top concentration

Row | Structure (SMILES) | activity change, negative = cytotoxicity
1 | CC(C)NC(=O)N1C[C@@H]2[C@H](c3ccccc31)[C@H](CO)N2Cc1ccccc1 | -2.49% [at 23.5 µM] (inactive)
2 | CNc1nc(NCCOc2ccccc2)c2sccc2n1 | -26.9% (inactive)
3 | CN1[C@@H](CO)[C@@H]2c3ccccc3N(C(=O)Nc3cc(F)ccc3F)C[C@@H]21 | -20.7% (inactive)
4 | COc1ccc(-c2ccc(C#N)c(OC(=O)c3c(Cl)cccc3Cl)n2)cc1 | -0.324% (inactive)
5 | CC(C)C#Cc1ccc2c(c1)O[C@H](CN(C)C(=O)Nc1ccccc1)[C@H](C)CN([C@@H](C)CO)S2(=O)=O | -13% (inactive)
6 | CN1C(=O)c2cc(NC(=O)Nc3ccc(Cl)cc3)ccc2OC[C@@H]2O[C@@H](CC(=O)NCCN3CCCCC3)CC[C@H]21 | -1.75% (inactive)
